Source: PubChem (National Center for Advancing Translational Sciences (NCATS))
ALDH1A1 inh = ALDH1A1 (human) enzyme inhibition; P00352; Purified ALDH1A1, NADH fluorescence, propionaldehyde substrate; Potency, µM (series often up to 75.3 µM), inactives show at the highest dose activity, negative = inhibition, hits mostly inhibitors; actives 7.3% (n = 220,000); AID 1030;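 further: potency means the concentration at half of the fitted maximal effect; plate controls were no enzyme wells and a reference inhibitor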
PNC inhibitor = inhibitors of perinucleolar compartment assembly; PC3M PTB-GFP, PNC prevalence imaging, 16 h; hits give low values; activity change (PNC), negative = inhibition, % at 10 µM; actives 3.1% (n = 140,000);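 active means readout at or below -70, meaning at least 70% loss of cells showing the perinucleolar compartment, a nuclear body marking cancer cells; inconclusive means readout between -30 and a set limit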;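 further: plate controls were DMSO wells for no effect and camptothecin positive control wells for full effect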
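Compounds are pinned in duplicate onto adhered PC3M cells stably expressing GFP-tagged PTB and incubated 16 h at 37 C. Cells are then fixed, nuclei stained with Hoechst, and PNC-positive cells counted.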
HPGD inh = inhibitors of human 15-hydroxyprostaglandin dehydrogenase (HPGD). P15428. purified HPGD, NADH fluorescence kinetic, PGE2 substrate. Potency, µM, without a hit: top-dose activity change, negative = inhibition, most hits filed as inhibitors. actives 4.3% (n = 150,000). AID 894; further: potency means the concentration at half of the fitted maximal effect
Target sequence (P15428 whole entry, looked up): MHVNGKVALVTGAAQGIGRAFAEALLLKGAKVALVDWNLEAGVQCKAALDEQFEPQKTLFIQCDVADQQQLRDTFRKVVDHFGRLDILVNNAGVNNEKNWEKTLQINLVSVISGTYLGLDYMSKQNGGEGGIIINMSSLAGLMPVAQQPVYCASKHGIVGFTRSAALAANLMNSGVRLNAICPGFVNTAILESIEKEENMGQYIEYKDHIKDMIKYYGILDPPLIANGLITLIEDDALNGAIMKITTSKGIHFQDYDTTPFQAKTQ
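20 nM HPGD preincubated 15 min at room temperature with compound in 50 mM Tris-HCl pH 8, 0.01% Tween 20. Started with 1 mM NAD+ and 30 uM prostaglandin E2; NADH fluorescence (360/450 nm) read 5 times over 30-s intervals, last minus first.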
KDM4E inh = JMJD2E (human) inhibition; JMJD2E catalytic domain, FDH-coupled NADH fluorescence (FDH is formaldehyde dehydrogenase); Potency, µM (series often up to 57.1 µM), without a hit: at the highest dose activity change, negative = inhibition, most hits filed as inhibitors; actives 1.6% (n = 230,000); AID 2147;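 further: potency means the concentration at half of the fitted maximal effect; 0% = wells with enzyme and -100% = buffer wells without enzyme; nearly all actives have a fitted effect of over 50% in size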
Target sequence (B2RXH2 1-337 limits assumed): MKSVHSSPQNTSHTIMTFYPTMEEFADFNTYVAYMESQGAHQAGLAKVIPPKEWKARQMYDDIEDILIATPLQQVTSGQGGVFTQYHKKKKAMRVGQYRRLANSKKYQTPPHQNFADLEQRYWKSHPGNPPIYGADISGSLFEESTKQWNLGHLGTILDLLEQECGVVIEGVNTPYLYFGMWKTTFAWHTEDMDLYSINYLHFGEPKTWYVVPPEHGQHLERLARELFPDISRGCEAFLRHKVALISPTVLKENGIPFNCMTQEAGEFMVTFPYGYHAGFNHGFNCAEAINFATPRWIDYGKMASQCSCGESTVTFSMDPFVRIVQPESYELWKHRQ
* hit, by the source's call; ? = inconclusive; . = not tested or not shown; ! = a repeat was not active; [ ] = remark or other dose. This is a sample that favours compounds with a hit; in the whole collection about 11% have one here. Unless noted, the call rests on the fitted dose curve; in most records, active means well fitted inhibition curve with a large enough effect (not every such curve was filed as active); inconclusive means small, poorly fitted or top-dose-only effect, or another doubt; inactive means no such curve, though single readings can be large or run the other way. Unless noted, on the % scale 0 is the no-effect control and ±100 the full control effect.

SMILES | ALDH1A1 inh | PNC inhibitor | HPGD inh | KDM4E inh
c1ccc(CNc2cc(-c3ccoc3)ncn2)cc1 | 22.4µM* | . | . | .
CCOC(=O)N/N=C/c1ccc(N2CCOCC2)s1 | ? | 25.4 | -24.2% | ?
C/C(=N/NC(N)=S)c1ccc(Br)s1 | 22.4µM* | . | . | -11.7%
O=C(CSc1nc2cc(Cl)ccc2o1)N1CCOCC1 | -1.9% | ? | -14.0% | 4.4%
Cn1c(N)c(C(=O)COC(=O)COc2ccc3ccccc3c2)c(=O)n(C)c1=O | 3.1% | . | . | -1.1%
CCN(CC)c1ccc(/C=N/NS(=O)(=O)c2cccc([N+](=O)[O-])c2)cc1 | 3.55µM* | -14.4 | -24.0% | -5.2%
CN(C)S(=O)(=O)N1CCN(c2ccc([N+](=O)[O-])c(N3CCCCC3)c2)CC1 | 3.98µM* | . | . | -12.4%
O=C(NCc1cccnc1)[C@@H]1[C@@H](C(=O)O)[C@H]2CC[C@@H]1O2 | 0.1%[13.5 µM] | . | -3.4% | .
COc1cc2c(C(=O)N3CCN(C4CCCCC4)CC3)cn(CC(C)C)c(=O)c2cc1OC | 22.4µM* | ? | -7.8% | -12.7%
O=C(CN1CCc2ccccc21)NC(=O)NCc1ccccc1 | 7.08µM* | . | . | -4.8%
CC(C)C1=CC2=CC[C@@H]3[C@@](C)(C(=O)O)CCC[C@]3(C)C2CC1 (some centres undefined) | ? | . | -10.0% | 35.5µM*
O=C(NC(=S)Nc1ccc2c(c1)OCO2)c1ccccc1 | 5.01µM* | ? | 10µM* | -1.1%
C=CCSC(=C(C#N)C#N)c1cc2c([nH]1)CCCC2 | ? | 26.0 | -22.9% | -1.2%
CC1=C(C(=O)NCc2ccc(Cl)cc2)C2(CCC(C)CC2)OC1=O (centres undefined) | . | . | . | -5.2%
O=C(O)CCCCCNC(=O)Cn1nnc2ccccc2c1=O | . | . | . | -0.1%
Cn1c(N)c(C(=O)Nc2c(Cl)cccc2Cl)sc1=S | . | . | . | 5.7%
CNC(=S)Nc1ccc(OCc2ccccc2)cc1 | 31.6µM* | . | . | -14.4%
CC(C)CN1CCC2(CC1)CCN(S(=O)(=O)c1ccccc1)CC2 | 10.0% | . | -1.7% | .
CCCCC1=CC2=CC(=O)C(C)(OC(=O)CC)C(=O)C2=CN1c1ccccc1 (centres undefined) | -2.2%[13.5 µM] | . | -3.1% | 25.1µM*!
CCSc1ncccc1C(=O)N[C@@H](CCSC)C(=O)OC | . | . | . | 2.6%
O=c1cc(-c2ccccc2Cl)oc2cc(O)cc(O)c12 | ? | -15.3 | 17.8µM* | 0.9%
O=C(CN1CCN(S(=O)(=O)c2ccc(Br)cc2)CC1)Nc1ccc(F)cc1 | 31.6µM* | ? | 4.1% | -6.0%
CCc1ccc(NC(=O)c2ccccc2SC)cc1 | -3.2% | . | . | 4.6%
CCOC(=O)c1sc(N)c(C(=O)OCC)c1C | . | . | . | 0.6%
CCOc1ccc2nc(SCC(=O)N3CCCCCC3)c(C#N)cc2c1 | ? | 23.2 | -26.4% | ?
SMILES | ALDH1A1 inh | PNC inhibitor | HPGD inh | KDM4E inh
COC(CNC(=O)c1ccc2c(c1)nc(C)n2-c1cccc(F)c1)OC | -1.5% | 18.5 | 11.2µM* | 6.3%
CC1OCC23CC[C@@]4(C)CCC(C)(C)C[C@H]4[C@]2(C)CCC12C3CC[C@@]1(C)C2C(=O)CC(=O)[C@@H]1C (some centres undefined) | 9.1% | . | -0.7% | -3.6%
O=C(NNC1=NCCCCC1)c1ccccc1 | 5.8% | 16.8 | 14.1µM* | 15.6%
CC1=NNC(=O)C1C(c1cccc(O)c1)C(C#N)C#N (centres undefined) | . | . | . | -6.0%
COCC(=O)Nc1ccc(S(=O)(=O)NCCc2ccccc2)cc1 | -11.0% | -106.5* | -7.8% | 12.4%
O=S1(=O)CC/C(=N\Nc2ccccc2)c2ccsc21 | 25.1µM* | . | . | -11.8%
CCN1C(=O)[C@H]2[C@H]3[C@H](O)[C@H](O)C/C(=N/OC[C@@H](O)[C@H]4O[C@H]5OC(C)(C)O[C@H]5[C@@H]4O)[C@@H]3CC[C@@H]2C1=O | 14.1%[13.5 µM] | . | . | .
Cc1nnc(NC(=O)CC(CN(C)S(=O)(=O)c2ccccc2)c2ccccc2)s1 (centres undefined) | ? | ? | -0.7% | 8.0%
CN(c1ccccc1C(=O)N1CCN(c2ccccc2)CC1)S(C)(=O)=O | 7.1% | 19.6 | -6.5% | 2.5%
O=S(=O)(NCc1ccco1)c1cccc(S(=O)(=O)N2CCOCC2)c1 | -9.6% | 12.7 | -9.9% | -0.6%
C/C(=N/NC(=O)c1ccoc1C)c1ccc(NC(=O)c2ccncc2)cc1 | -11.0% | -2.5 | -18.7% | -1.3%
O=C(Cn1nc(C(F)(F)F)c2c1CCC2)Nc1ccccc1C(F)(F)F | 7.8% | -100.0* | -9.7% | 6.8%
COc1ccc(-n2c(=S)[nH]c3[nH]ncc3c2=O)cc1 | . | . | . | -15.5%
O=C(Nc1ccc(OC(F)F)c(Cl)c1)C(c1ccccc1)c1ccccc1 | 14.1µM* | ? | -4.0% | -0.1%
COc1ccc(OC)c(S(=O)(=O)N2CCC(C(=O)N(C)Cc3ccccc3)CC2)c1 | . | . | . | 3.4%
CSc1ccccc1C(=O)NCCOc1cccc(C)c1 | -0.3% | . | . | 3.4%
Cc1cc([N+](=O)[O-])nn1CC(=O)Nc1nccs1 | -1.3% | -89.2* | -7.2% | -0.8%
CCOc1ccc(N(CC(=O)Nc2cc(C)ccc2C)S(=O)(=O)c2c(C)[nH]c(=O)[nH]c2=O)cc1 | . | . | . | -2.6%
c1ccc2c(c1)OCC(c1csc3ncnc(N4CCOCC4)c13)O2 (centres undefined) | -1.1% | -20.9 | -4.9% | 2.4%
CCCNC(=O)OC[C@@H]1O[C@H](CCO/N=C(\C)CCN2CCc3nc(CC)c(CC)cc3C2)C=C[C@@H]1Oc1ccc(OC)cc1 | -7.4%[13.5 µM] | . | . | .
COC(=O)CC[C@@H](C)C1CC[C@H]2[C@H]3CC[C@H]4C[C@@H]5CCC4(C)[C@@]3(O5)[C@@H](Br)[C@@H](Br)[C@@]12C (some centres undefined) | 20.1%[13.5 µM] | . | -3.9% | .
Cc1ccc(C2=NN(Cc3nnc(-c4ccccc4)o3)C(=O)SC2)cc1 | -7.8% | 7.6 | 11.2µM* | -3.1%
C=CCn1cnc2c(c1=O)c1nc3ccccc3nc1n2/N=C/c1cccc(OC)c1 | 11.2µM* | 8.0 | -21.1% | ?
Cn1c(=O)oc2cc(S(=O)(=O)N3CCCC(C(=O)N4CC=C(c5ccccc5)CC4)C3)ccc21 (centres undefined) | ? | ? | 14.1µM* | -3.4%
O=C(CSc1nnc(-c2cccs2)o1)N1CCCCC1 | ? | 29.2 | 25.1µM* | ?
SMILES | ALDH1A1 inh | PNC inhibitor | HPGD inh | KDM4E inh
CCOc1cc(/C=C2/SC(=S)N(CC3CCCO3)C2=O)ccc1O (centres undefined) | 0.447µM* | . | . | ?
CCN(CC)C(=O)c1ccc(C)c(Br)c1 | 7.5% | 21.8 | 17.8µM* | 4.3%
Cc1cccc(C)c1N1CCN(C(=O)Cn2cncn2)CC1 | 12.6µM* | . | . | -12.4%
Cc1ccc(CNC(=O)C(=O)NCC2OCCN2S(=O)(=O)c2cccs2)cc1 (centres undefined) | ? | 44.6 | -5.2% | 5.2%
Cc1cc2ccccc2c(=O)n1CC(=O)Nc1ccc2c(c1)OCCO2 | -1.8% | 32.7 | -10.5% | -26.1%
COc1ccc(CCNC(=S)Nc2cccc3ccccc23)cc1 | 22.4µM* | -2.1 | -7.7% | -28.6%
